Data: the supplement of paper PMC3616981

Compound: CC(C)c1cccc(C(C)C)c1N1C(=O)c2ccc(O)cc2C1=O
Test: reporter fold induction vs vehicle; higher = higher reporter activity
Experimental: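 Attagene multiplexed transcription-factor reporter assay (48 cis response elements and 25 trans nuclear-receptor constructs) treated with 5HPP-33 at 8 concentrations (0.091–200 µM). The response is fold induction of reporter activity relative to vehicle control. Cell line and time not stated in the paper; tested in ToxCast Phase II for this study.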

Target	reporter fold induction (0.091 µM)	reporter fold induction (0.274 µM)	reporter fold induction (0.823 µM)	reporter fold induction (2.469 µM)	reporter fold induction (7.407 µM)	reporter fold induction (22.22 µM)	reporter fold induction (66.67 µM)	reporter fold induction (200 µM)
AP_1_CIS	1.01	0.867	0.986	0.984	1.2	1.44	1.7	0.71
EGR_CIS	1.05	0.979	0.95	0.927	1.1	1.2	1.64	2.7
LXRa_TRANS	0.858	0.611	1	0.742	0.814	0.638	0.979	0.718
Xbp1_CIS	1.06	0.98	0.93	0.937	1.21	1.13	1.74	4.47
Sox_CIS	0.965	1.03	1.03	1.04	0.984	1.19	1.19	2.17
